Records with an inconclusive call do not appear. Entries that show only a call come without a potency. A number with no mark means an inactive call. Active and inactive are the calls of the source. Calls follow the shape of the dose curve; as a rule, active = well fitted inhibition curve with a large enough effect; inconclusive = small, poorly fitted or top-dose-only effect; inactive = flat fitted curve, though single readings scatter.

The test system of the assay is Zika virus NS2B-NS3 protease. The experiment in a line: Primary screen GU AMC qHTS for Zika virus inhibitors (AID 1347154). Also: nearly all actives have a fitted effect of over 70% in size. In short, it runs like this:
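Unlinked Zika NS2B hydrophilic domain–NS3 protease complex at 25 nM in 10 mM Tris-HCl pH 8.0, 0.01% Tween 20, with an AMC peptide substrate. Fluorescence change (340/450 nm) over 15 min at room temperature, normalized to controls, fitted to 4-parameter Hill.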
On the technique in general: Quantitative high-throughput screening tests each substance at several concentrations.

Turning to `CCOC(=O)C1OC1C(=O)NC(CC(C)C)C(=O)NCCC(C)C` (configuration not stated), the Potency entry is “inactive”. Consider `O=C(Nc1ccc([N+](=O)[O-])cc1O)Nc1ccccc1Br`, for which the Potency result was “inactive”.

The record behind these values is PubChem BioAssay (NCATS).
